# Myeloid diff 2: compounds promoting myeloid differentiation | ER-HoxA9 myeloid progenitors, lysozyme-GFP differentiation, flow cytometry | calls only at 10 µM | AID 624256 | 1% of 360,000 active;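 active = normalized GFP-positive differentiation at or above the plate's own cutoff, the solvent-only control mean plus 3 SD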;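 note: cells exposed to compound for four days before flow analysis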
# Granule exo inh: blocks lytic granule exocytosis; TALL-104 LAMP-1 surface exposure, flow cytometry; cells stimulated with thapsigargin and PMA; inhibition, % at 10 µM; 0.66% of 360,000 active;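 active = inhibition above about 55%, limit read from the data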
# NPR1 activator: GC-A (human) enzyme activation; P16066; HEK293 GC-A cells, cGMP TR-FRET, EC30 ANP; 0% at EC30 ANP, 100% saturating ANP; activation, % at 10 µM; 0.14% of 370,000 active; in the data active = activation above about 40%
# GC-B act: GC-B (human) receptor activation; HEK293-GC-B cells, CNP EC30, cGMP TR-FRET; 0% at EC30 CNP, 100% saturating CNP; 0.11% of 370,000 active; activation, % at 10 µM; AID 1920062;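 active = activation at 10 µM reaching about 35% in either raw or pattern-adjusted values, limit read from the data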
# Target sequence (P20594 whole entry, looked up): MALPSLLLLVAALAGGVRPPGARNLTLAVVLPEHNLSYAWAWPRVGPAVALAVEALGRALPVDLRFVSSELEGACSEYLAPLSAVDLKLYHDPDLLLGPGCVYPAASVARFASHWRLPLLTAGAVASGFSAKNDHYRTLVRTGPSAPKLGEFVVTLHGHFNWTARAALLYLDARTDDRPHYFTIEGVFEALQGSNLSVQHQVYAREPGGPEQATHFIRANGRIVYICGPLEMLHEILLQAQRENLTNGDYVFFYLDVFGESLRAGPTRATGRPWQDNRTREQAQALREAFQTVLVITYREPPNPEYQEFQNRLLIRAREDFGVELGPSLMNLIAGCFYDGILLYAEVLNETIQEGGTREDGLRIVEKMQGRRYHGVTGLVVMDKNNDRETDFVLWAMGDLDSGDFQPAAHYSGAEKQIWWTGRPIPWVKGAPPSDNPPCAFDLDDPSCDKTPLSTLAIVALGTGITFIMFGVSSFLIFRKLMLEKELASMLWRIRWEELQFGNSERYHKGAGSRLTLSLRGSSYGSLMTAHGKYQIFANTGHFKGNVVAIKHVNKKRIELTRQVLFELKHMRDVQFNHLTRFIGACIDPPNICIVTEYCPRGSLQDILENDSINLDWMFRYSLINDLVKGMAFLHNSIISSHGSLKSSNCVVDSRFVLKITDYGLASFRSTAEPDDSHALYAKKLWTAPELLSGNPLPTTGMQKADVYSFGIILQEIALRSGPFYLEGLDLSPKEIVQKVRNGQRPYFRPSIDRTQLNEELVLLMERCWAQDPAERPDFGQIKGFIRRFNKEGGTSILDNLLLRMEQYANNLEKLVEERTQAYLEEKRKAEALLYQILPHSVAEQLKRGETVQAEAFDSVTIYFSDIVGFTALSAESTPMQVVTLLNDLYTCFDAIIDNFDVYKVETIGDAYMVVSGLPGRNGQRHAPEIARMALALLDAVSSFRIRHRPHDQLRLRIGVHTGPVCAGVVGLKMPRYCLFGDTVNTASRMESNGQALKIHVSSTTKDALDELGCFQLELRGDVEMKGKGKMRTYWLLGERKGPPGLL
# Myeloid diff CP1: compounds promoting myeloid differentiation; calls only; shares compounds with Myeloid diff 2; ER-HoxA9 myeloid progenitors, GFP/Mac1 double-positive flow; AID 651706; 2% of 2,300 active;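 active = share of green or green-and-red cells above 9 and 9% in run 1 or 4 and 3% in run 2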
# GFP autofluor: flagged as fluorescent in myeloid differentiation counter-screen; fluorescence response, % (no concentration beside the values); 7.4% of 2,300 active; shares compounds with Myeloid diff 2; ER-HoxA9 myeloid progenitors, no estrogen, GFP autofluorescence flow cytometry; vehicle wells 0%, positive control 100%;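 active = over 5% cells positive for green fluorescent reporter, or over 2% positive for both it and APC stain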;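 note: range taken on the double positive population between DMSO and positive control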
# * hit, by the source's call; i = inactive; . = no result given; + = active, no number. This is a sample that favours compounds with a hit; in the whole collection about 1.8% have one here.
SMILES,Myeloid diff 2,Granule exo inh,NPR1 activator,GC-B act,Myeloid diff CP1,GFP autofluor
CCN(CC)C(=O)CN1C(=O)C(=O)c2ccccc21,i,10.0,-1.5,1.9,i,0.6
CCCC(=O)N1CCC1(C)C(=O)Nc1ccc(-n2cccc2)cc1 (stereo not given),i,6.6,.,.,.,.
O=C(N/N=C/c1cccc(O)c1)c1ccc(COc2cccc3cccnc23)cc1,+,0.1,-1.5,-2.9,i,0.5
O=C(CSc1nc2ccccc2s1)N1c2ccccc2Sc2ccc(Cl)cc21,i,-0.8,-15.1,-5.8,.,.
Cc1cc(OCCCCN2C(=O)NC(C)(C)C2=O)cc(C)c1Cl,i,-1.3,14.7,-8.1,.,.
O=C(NCc1ccccc1)C(C(=O)c1ccc(F)cc1)n1ccccc1=O (stereo not given),i,0.5,-3.0,1.8,i,0.7
Nc1nc2ccccc2cc1C(=O)NCCCCc1ccccc1,i,-5.8,.,.,i,0.0
COC(=O)[C@]12C[C@H](CC(=O)N3CCCCC3)C(=O)N(Cc3cccc4ccccc34)C1=C[C@H](C(C)C)O[C@@H]2C1CC1,.,.,-12.7,-5.0,.,.
CNC(=S)NNC(=O)c1oc2nc(-c3ccccc3)cc(C)c2c1N,i,-5.0,6.1,0.3,.,.
O=C(NCCCc1ccccc1)O[C@@H]1CC[C@@]23CCCN2C(=O)CCC[C@H]3C1,.,.,3.0,4.5,.,.
COc1ccccc1N1C(=O)CC(Sc2nccc(C)n2)C1=O (stereo not given),i,-2.7,2.1,6.0,.,.
Cc1cccc(N2CCN(C(=O)c3ccc4c(c3)OCCO4)CC2)c1C,+,5.4,-1.5,0.1,+,0.0
Cc1cc(N2CCN(CCO)CC2)n2nc(C)nc2n1,.,.,3.4,-9.5,.,.
CCOC(=O)C1=C(C)N=C2c3ccccc3C(=O)C2C1c1ccc(Cl)cc1 (stereo not given),i,12.8,-43.0,-11.6,.,.
O=C(O)c1cccc(-n2c(/C=C/c3ccccc3)nc3ccccc3c2=O)c1,i,-7.3,-7.5,-9.2,.,.
c1ccc(-c2csc(NC3CCCCC3)n2)cc1,.,-4.3,9.7,-2.1,.,.
CCCCOC(=O)C1=C(C)NC(=O)NC1c1ccc([N+](=O)[O-])s1 (stereo not given),+,2.0,-5.3,-6.8,i,0.0
COC(=O)C1CN(C2CCCC2)CCS(=O)(=O)N1Cc1ccccc1 (stereo not given),.,.,2.8,-2.9,.,.
Cc1ccc(S(=O)(=O)N2CCOCC2)cc1NC(=O)COC(=O)/C=C/c1ccc(F)cc1,i,-1.2,-1.2,-2.7,i,0.5
Cc1ccnc(NC(=O)c2cccc(S(=O)(=O)N3CCN(c4ccc(F)cc4)CC3)c2)c1,i,1.0,-4.0,-2.6,.,.
CCC(=O)N/N=C/c1ccc(-c2ccc([N+](=O)[O-])cc2)o1,i,1.8,-0.5,-11.7,.,.
CCC(C)Nc1nc2c(c(=O)[nH]c(=O)n2C)n1CCC(C)C (stereo not given),+,0.0,4.3,-8.2,i,0.8
Cc1ccc(C)c2sc(N3CCN(C(=O)c4ccc([N+](=O)[O-])o4)CC3)nc12,i,1.1,-8.8,-10.3,i,0.3
CCS(=O)(=O)c1nc(S(=O)(=O)c2ccc(Cl)cc2)c(N2CCOCC2)s1,i,-3.5,4.4,-1.7,i,0.0
C/C(=N\NC(=O)CNc1ccc(F)cc1)c1cc2ccccc2o1,+,0.9,0.5,2.4,i,0.0
SMILES,Myeloid diff 2,Granule exo inh,NPR1 activator,GC-B act,Myeloid diff CP1,GFP autofluor
COC(=O)NNC(=O)COc1ccc2ccccc2c1Br,i,-3.9,1.0,-5.8,i,0.7
COC(=O)C(C)(C)c1cccnc1C#N,i,-1.4,5.5,5.3,i,0.0
COCCN=C1S/C(=C\c2cc(C)n(-c3ccc(F)cc3F)c2C)C(=O)N1C,.,.,-23.4,-29.5,.,.
COc1ccc(/C=C/C(=O)Nc2ccc(C)c(S(=O)(=O)N3CCOCC3)c2)cc1,i,3.9,-1.1,-0.6,i,0.0
Cc1ccc(S(=O)(=O)Nc2ccc(-c3nnc(SCC#N)n3C)cc2)cc1,+,1.7,2.0,-1.5,i,0.0
CC(C)NC(=O)OC[C@@H]1CSCCS(=O)(=O)N1,.,.,3.5,1.5,.,.
